# Source: PubChem BioAssay (The Scripps Research Institute Molecular Screening Center)
# MITF inh: inhibitors of human MITF; O75030; AlphaScreen MITF homodimerization, bead proximity signal; inhibition, % at 2.6 µM; 650,000 tested, 0.91% active; AID 1259374; in the data active = inhibition above about 50%;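 note: 0% = vehicle wells with protein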
# TEAD-YAP block: TEAD-YAP interaction inhibition | HEK-TIYL cells, TEAD-Gal4/YAP UAS-luciferase luminescence | inhibition, % at 9.12 µM | 640,000 tested, 1.4% active; in the data active = inhibition above about 32%;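 note: 0% = median of test compound wells and 100% = reference inhibitor wells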
# FBW7 act: activators of human E3 ligase FBW7 | Q969H0 | AlphaScreen FBW7–phospho-cyclin E peptide binding, activator screen | normalized activity (activation), % at 26.1 µM | 650,000 tested, 0.13% active | AID 1259310; in the data active = normalized activity above about 1.9%;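 note: purified mutant Fbw7 with reduced substrate affinity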
# GPR151 ag: activates the human receptor GPR151; Q8TDV0; AID 1508602; 650,000 tested, 1% active; PathHunter beta-arrestin GPR151 cells, luminescence; activation, % at 11.2 µM; in the data active = activation above about 4.9%;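 note: 0% = median of compound wells and 100% = cells with positive control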
# Active calls of the source: *; nt = no result given. In the library only some 3.4% were active in any assay of this set; here they are far more common.
SMILES,MITF inh,TEAD-YAP block,FBW7 act,GPR151 ag
O=C(Nn1c(=S)[nH]c2ccccc2c1=O)c1ccccc1,-11,-15,0,0
CCOC(=O)N1CCN(C(=O)C(Cl)(Cl)Cl)CC1,3,1,0,0
CS(=O)(=O)N(CC(=O)NCCC1=CCCCC1)c1ccc(F)c(Cl)c1,-19,1,0,-2
CCN(CC)S(=O)(=O)c1ccc(C(=O)c2c(C)cc3ccccn23)cc1,25,1,0,1
O=C1NC(=S)NC(=O)C1=CN1CCCc2ccccc21,31,14,2.5*,0
CC(C)(C)c1ccc(C(=O)Oc2cc(N)n(S(=O)(=O)c3ccc(Cl)cc3)n2)cc1,16,-1,0,-1
COC(=O)Nc1c(Cl)nsc1S(=O)(=O)Cc1ccccc1,-1,14,0,1
CCOc1ccccc1NC(=O)C1=C(C)NC(=O)NC1c1cccc2ccccc12 (configuration not stated),-4,-5,0,0
CC(C)(C)NC(=O)c1cc(-c2ccco2)[nH]n1,7,0,0,-2
CC(=O)N(Cc1ccc(F)cc1)C1=C(NCc2ccccc2)C(=O)c2ccccc2C1=O,4,59*,0,-3
O=c1[nH]c(N2CCCCC2)nc2c1CNCC2,-8,-9,0,0
O=C(Nc1onc2c1CCCC2)c1ccc(F)cc1,-6,-1,0,-6
CC(C)NCC(O)COc1ccccc1 (configuration not stated),-7,7,0,1
COC(=O)c1c(NC(=O)c2ccc(Cl)cc2)sc2c1CCN(C(C)=O)C2,-16,13,3.3*,0
COc1ccc(Cl)cc1NC(=O)COCC(=O)O,8,0,0,1
Cn1nccc1Nc1nc(NCCc2ccc(O)cc2)c2ncn(-c3ccsc3)c2n1,6,60*,0,-2
COc1cccc(-c2nn3c(C4COc5ccccc5O4)nnc3s2)c1 (configuration not stated),5,61*,0,2
CC1=C(C(=O)N2CCOCC2)C(c2ccc([N+](=O)[O-])cc2)C2=C(CCCC2=O)N1 (configuration not stated),3,7,0,1
COc1ccc2[nH]c(=O)c(CN(CCCO)S(=O)(=O)c3ccc([N+](=O)[O-])cc3)cc2c1,-10,-1,0,0
N#CC1=C(N)N(c2cccc(F)c2)C(=O)C1,-17,9,0,1
CCN(CC)C(=O)C1CCCN(c2nc(NCCCN3CCCC3=O)c3ncn(-c4ccsc4)c3n2)C1 (configuration not stated),8,35*,0,1
Cc1ccsc1/C=N\NC(=O)c1n[nH]c2c1CCCC2,13,82*,0,-9
COc1ccc(-c2cnn3c(N4CCC[C@H]4CO)ccnc23)cc1,-5,57*,0,0
O=C(Nc1onc2c1CCCC2)c1ccc2c(c1)OCCO2,-6,91*,0,-9
CCN(CC)c1ccc2c(Cl)c(Br)c(=O)oc2c1,6,1,6.2*,-1
SMILES,MITF inh,TEAD-YAP block,FBW7 act,GPR151 ag
N#Cc1ccsc1NC(=O)c1cccc(Cl)c1Cl,-1,5,0,-2
Nn1c2ccccc2n2cc(-c3ccc(Cl)cc3)nc12,4,56*,1,-6
Cc1cc(C(=O)COC(=O)c2cccc(NS(C)(=O)=O)c2)c(C)n1CC1CCCO1 (configuration not stated),4,58*,0,2
CCNC(=O)CCCc1nc(-c2ccccc2Cl)no1,4,36*,0,-1
c1ccc(CNc2ccc3ncc(-c4ccc5c(c4)OCO5)n3n2)nc1,7,58*,0,1
Cc1nc2ccc(C(=O)N/N=C/c3cc([N+](=O)[O-])ccc3O)cc2[nH]1,92*,-20,1.9*,1
COC(=O)c1c(-c2ccc(C)c(C)c2)csc1NC(=O)CCCC(=O)O,-8,33*,0,0
Cc1cccc(C(=O)Nc2ncc([N+](=O)[O-])s2)c1,-5,55*,0,-11
Cn1c(SCC#N)nnc1-c1cccc([N+](=O)[O-])c1,-5,32*,0,-2
COCCCNC(=O)c1cnn2c(C)c(Cc3ccc(C)cc3)c(C)nc12,8,40*,0,0
CCC(C)n1c(SCc2c(F)cccc2Cl)nc2ccsc2c1=O (configuration not stated),17,-2,0,1
Cc1nc(-c2ccccc2F)cc(N2CCOCC2)n1,4,-6,0,-1
CCC(=O)N1N=C(c2ccc(OC)c(OC)c2)CC1c1ccc(CC)cc1 (configuration not stated),-4,-89,0,1
c1ccc(-c2nc(NC3CCCCC3)cc(-c3cccnc3)n2)nc1,19,69*,-1,-1
O=C(Nc1ccc(N2CCCC2)cc1)c1cccnc1,1,-39,0,-4
CCOc1ccc(OCC(=O)Nc2nccs2)cc1,3,79*,0,-8
Cc1ccccc1-c1nsc(SCC(=O)c2ccccc2)n1,-2,-21,0,-1
CN(C)CCN1CCN(c2ccnc3cc4ccccc4cc23)CC1,-11,44*,0,0
O=C(c1ccc([N+](=O)[O-])cc1)c1ccc2c(c1)C(=O)N(c1c[nH]c(=O)[nH]c1=O)C2=O,-3,-8,0,-1
Nc1nc(NCCOc2ccccc2)cc(-c2csc3ccccc23)n1,0,42*,0,1
FC(F)(F)Oc1cccc(-c2nccc(NCc3cccc(C(F)(F)F)c3)n2)c1,-8,50*,0,0
CN1CCN(c2ccnc3c(-c4ccccc4Oc4ccccc4)cnn23)CC1,-9,-3,0,0
O=C(CCc1ccccc1)Nc1ccc(Cc2ccncc2)cc1,0,40*,0,2
O=c1oc2cc(Br)c(O)c(Br)c2s1,59*,-4,-1,0
CCCC1N=C(c2cccc(OC)c2)CC(c2cc(Br)ccc2O)N1 (configuration not stated),1,39*,0,2
SMILES,MITF inh,TEAD-YAP block,FBW7 act,GPR151 ag
COC(=O)C1=CN(Cc2ccc(Cl)cc2)C=C(C(=O)OC)C1c1ccc(OC)c(Br)c1,-3,9,0,1
Oc1c(C(Nc2ccccn2)c2ccc(Br)cc2)ccc2cccnc12 (configuration not stated),14,84*,0,1
O=S(=O)(c1ccc(C2Nc3ccc(F)cc3C3C=CCC32)cc1)N1CCOCC1 (configuration not stated),4,-4,0,1
OCCCNc1ccc2ncc(-c3cccc(Cl)c3)n2n1,0,53*,0,0
COc1cc(/C=C(\C#N)C(N)=S)ccc1O,9,9,0,0
O=C(CSc1nnc(-c2ccc(F)cc2)o1)c1ccccc1F,-3,-47,0,1
COc1ccc(C(=O)Nn2c(SCc3cccc(Br)c3)nc3ccccc3c2=O)cc1,0,52*,0,0
